Records with an inconclusive call do not appear. Calls of active or inactive are those of the source. How the source made its calls, unless noted: active means hit-call score of the fitted dose curve at least 0.9, where 1 is the maximum; inconclusive means response in the unintended direction; inactive means score below 0.9.

In test [1] the target is Estrogen receptor beta (Homo sapiens) (UniProt Q92731). Nature of the test: OT_ER_ERbERb_1440: Odyssey Thera (OT) 24-hour HEK293T Protein-Complementation Assay for Estrogen Receptor-beta/-beta Homodimer (AID 2283380).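 Further: fluorescence gain from ER beta LBD homodimer complementation read by laser scanning cytometry; scored as signal increase over DMSO baseline for both agonists and antagonists.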 A digest of the protocol: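 Fluorescence increase, nuclear for agonists or whole-cell for antagonists, relative to DMSO vehicle, quantified by laser scanning cytometer after fixation and Draq5 staining. Readout from 24 h treatment of HEK293T cells carrying complementation-paired ER beta LBD (aa 310-547).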
Sequence of Estrogen receptor beta (Homo sapiens) (Q92731 whole entry, looked up, the tested form may be a part): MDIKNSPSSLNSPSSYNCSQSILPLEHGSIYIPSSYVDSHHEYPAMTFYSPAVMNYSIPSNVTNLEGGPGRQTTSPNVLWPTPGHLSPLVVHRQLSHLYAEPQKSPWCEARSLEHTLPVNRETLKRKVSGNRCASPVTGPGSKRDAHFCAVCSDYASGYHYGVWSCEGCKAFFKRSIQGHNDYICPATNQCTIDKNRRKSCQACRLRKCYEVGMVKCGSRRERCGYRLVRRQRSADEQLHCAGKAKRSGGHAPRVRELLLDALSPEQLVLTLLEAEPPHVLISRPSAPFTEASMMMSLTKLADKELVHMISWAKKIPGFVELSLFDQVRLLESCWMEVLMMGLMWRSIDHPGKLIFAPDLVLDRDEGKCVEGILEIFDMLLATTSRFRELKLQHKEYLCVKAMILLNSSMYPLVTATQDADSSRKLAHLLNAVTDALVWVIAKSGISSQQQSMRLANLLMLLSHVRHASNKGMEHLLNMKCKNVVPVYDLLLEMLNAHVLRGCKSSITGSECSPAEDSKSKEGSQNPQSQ

Test [2] concerns the target Estrogen receptor (Homo sapiens) (UniProt P03372). Nature of the test: OT_ERa_GFPERaERE_0480: Odyssey Thera (OT) 8-hour HeLa Transcription Induction Assay for Estrogen Receptor (AID 2283381; active means hit-call score of the fitted dose curve at least 0.9, where 1 is the maximum; inactive means score below 0.9). In a few lines: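 HeLa cells expressing GFP reporter under estrogen response element, imaged 8 h after dosing. GFP induction quantified by high-content fluorescence microscopy image analysis; gain of signal fitted versus DMSO.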

Test [3] shares this target. Nature of the test: OT_ERa_GFPERaERE_0120: Odyssey Thera (OT) 2-hour HeLa Transcription Induction Assay for Estrogen Receptor (AID 2283382). A digest of the protocol: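 HeLa cells were dosed for 2 h, then GFP reporter induction was quantified by fluorescence microscopy with high-content image analysis. Gain of signal fitted against DMSO baseline.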
The target of test [4] is Bile acid receptor (Homo sapiens) (UniProt Q96RI1). Nature of the test: OT_FXR_FXRSRC1_0480: Odyssey Thera (OT) 8-hour HEK293T Protein-Complementation Assay for Farnesoid X receptor/SRC-1 Co-activator (AID 2283383). A digest of the protocol:
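HEK293T protein-fragment complementation assay: FXR and SRC-1 coactivator are fused to reporter fragments, and their interaction restores a fluorescent reporter. Readout was taken 8 h after dosing, with gain of signal fit relative to DMSO.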

Test [5] shares this target. The experiment in a line: OT_FXR_FXRSRC1_1440: Odyssey Thera (OT) 24-hour HEK293T Protein-Complementation Assay for Farnesoid X receptor/SRC-1 Co-activator (AID 2283384). In a few lines:
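HEK293T cells, 24 h after chemical dosing. FXR–SRC-1 coactivator interaction read as fluorescence from protein-fragment complementation of a split reporter. Gain of signal fitted against DMSO baseline.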

Test [6] deals with Retinoic acid receptor RXR-alpha (Homo sapiens) (UniProt P19793). Nature of the test: OT_NURR1_NURR1RXRa_0480: Odyssey Thera (OT) 8-hour HEK293T Protein Complementation Assay for Nurr1/retinoid X receptor (RXR) (AID 2283385). A digest of the protocol:
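HEK293T cells expressing Nurr1 and RXRα fused to reporter fragments (protein-fragment complementation); fluorescence measured 8 h after dosing. Gain of signal fitted relative to DMSO.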

For test [7] the target is unchanged. The experiment in a line: OT_NURR1_NURR1RXRa_1440: Odyssey Thera (OT) 24-hour HEK293T Protein Complementation Assay for Nurr1/retinoid X receptor (RXR) (AID 2283386). A digest of the protocol:
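HEK293T protein-fragment complementation of Nurr1 and RXRα fused to reporter fragments; compounds 24 h. Fluorescence gain from reconstituted reporter fitted versus DMSO.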

Test [8] concerns the target Peroxisome proliferator-activated receptor gamma (Homo sapiens) (UniProt P37231). Nature of the test: OT_PPARg_PPARgSRC1_0480: Odyssey Thera (OT) 8-hour Protein-Complementation Assay for Peroxisome Proliferator-activated Receptor Gamma / SRC-1 Co-activator (AID 2283387).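 Further: nuclear to cytoplasmic split Venus YFP fluorescence ratio reporting PPARg SRC-1 interaction.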 In a few lines: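 HEK293T transiently transfected with PPARg and SRC-1 fused to Venus YFP fragments, compounds 8 h at 37C. Fixed, Draq5-stained cells imaged; nuclear/cytoplasmic 488 nm fluorescence ratio over at least 350 cells per image; gain fitted versus DMSO.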

Test [9] shares this target. The experiment in a line: OT_PPARg_PPARgSRC1_1440: Odyssey Thera (OT) 24-hour Protein-Complementation Assay for Peroxisome Proliferator-activated Receptor Gamma/ SRC-1 Co-activator (AID 2283388). A digest of the protocol:
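Cells carrying the PPARg/SRC-1 fragment-complementation reporter receive compound for 24 hours, are fixed and counterstained with Draq5, then imaged. Increased nuclear relative to cytoplasmic YFP fluorescence above DMSO baseline indicates binding activity.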

Test [10] can be described thus: CEETOX_H295R_11DCORT: CeeTox H295R High-throughput Steroidogenesis Assay for 11-Deoxycortisol (11DCORT) (AID 2283432; active means hit-call score of the fitted dose curve at least 0.9, where 1 is the maximum; inactive means score below 0.9;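 on AC50: 11-deoxycortisol secreted into the medium measured by LC-MS/MS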). The settings on record: actives raise or lower the signal. A digest of the protocol: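 H295R cells prestimulated 48 h with 10 uM forskolin, then exposed 48 h to chemical in 0.1% DMSO. 11-Deoxycortisol in medium quantified by HPLC-MS/MS after MTBE extraction; bidirectional fit versus DMSO. MTT viability read in same wells.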

A short description of test [11]: CEETOX_H295R_OHPREG: CeeTox H295R High-throughput Steroidogenesis Assay for OH-Pregnenolone (OHPREG) (AID 2283434; active means hit-call score of the fitted dose curve at least 0.9, where 1 is the maximum; inactive means score below 0.9). The settings on record: actives raise or lower the signal. In a few lines:
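Hormone levels in spent medium were measured by tandem mass spectrometry following liquid-liquid extraction. Cells (H295R) had been forskolin-stimulated (10 uM, 48 h) before a 48 h chemical exposure at 0.1% DMSO, with activity fitted in both directions against DMSO.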

Test [12] is described as follows: CEETOX_H295R_OHPROG: CeeTox H295R High-throughput Steroidogenesis Assay for OH-Progesterone (OHPROG) (AID 2283435; active means hit-call score of the fitted dose curve at least 0.9, where 1 is the maximum; inactive means score below 0.9;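 on AC50: human adrenal H295R cells primed 48 h with 10 µM forskolin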). The settings on record: actives raise or lower the signal. A digest of the protocol:
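H295R adrenal cells prestimulated 48 h with 10 uM forskolin, then exposed 48 h to chemical (0.1% DMSO final). 17alpha-hydroxyprogesterone in medium quantified by HPLC-MS/MS; bidirectional fit versus DMSO, with MTT viability measured in the same wells.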

The nature of test [13]: CEETOX_H295R_CORTIC: CeeTox H295R High-throughput Steroidogenesis Assay for Corticosterone (CORTIC) (AID 2283437; active means hit-call score of the fitted dose curve at least 0.9, where 1 is the maximum; inactive means score below 0.9;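 further: corticosterone secreted into medium quantified by mass spectrometry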;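 on AC50: human H295R adrenal cells prestimulated with forskolin before chemical exposure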). The settings on record: actives raise or lower the signal. A digest of the protocol: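 Corticosterone secreted into medium is measured by reverse-phase HPLC with tandem MS following liquid-liquid extraction. Cells are forskolin-stimulated (10 uM, 48 h) before 48 h test exposure; activity fitted in both directions against DMSO.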

Test [14] is described as follows: CEETOX_H295R_CORTISOL: CeeTox H295R High-throughput Steroidogenesis Assay for Cortisol (AID 2283438; active means hit-call score of the fitted dose curve at least 0.9, where 1 is the maximum; inactive means score below 0.9;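 further: cortisol secreted into medium quantified by LC-MS/MS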). The conditions noted are these: actives raise or lower the signal. In a few lines:
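Forskolin-primed H295R cells (10 uM, 48 h) treated 48 h with test chemical in 0.1% DMSO. Cortisol in medium quantified by MTBE extraction and HPLC-MS/MS; bidirectional fit vs DMSO, MTT viability in same wells.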

Test [15] can be described thus: CEETOX_H295R_DOC: CeeTox H295R High-throughput Steroidogenesis Assay for DOC (AID 2283439; active means hit-call score of the fitted dose curve at least 0.9, where 1 is the maximum; inactive means score below 0.9). The settings on record: actives raise or lower the signal. In a few lines: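 H295R cells prestimulated 48 h with 10 uM forskolin, then exposed 48 h to test chemical (0.1% DMSO final). Medium 11-deoxycorticosterone measured by HPLC-MS/MS after MTBE extraction; bidirectional fit vs DMSO, viability checked by MTT in same wells.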

Test [16] is described as follows: CEETOX_H295R_ESTRADIOL: CeeTox H295R High-throughput Steroidogenesis Assay for Estradiol (AID 2283440; active means hit-call score of the fitted dose curve at least 0.9, where 1 is the maximum; inactive means score below 0.9;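 further: estradiol secreted into medium quantified by LC-MS/MS after dansyl derivatisation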). The settings on record: actives raise or lower the signal. In a few lines:
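Readout is estradiol in conditioned medium, quantified by reverse-phase HPLC-MS/MS against a 7-point standard curve. Cells: H295R, forskolin-stimulated, then dosed 48 h in 0.1% DMSO; activity fitted in both directions relative to DMSO.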

Test [17] in a line: CEETOX_H295R_ESTRONE: CeeTox H295R High-throughput Steroidogenesis Assay for Estrone (AID 2283441; active means hit-call score of the fitted dose curve at least 0.9, where 1 is the maximum; inactive means score below 0.9;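 further: estrone secreted into medium measured by LC-MS/MS after dansyl derivatization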). The conditions noted are these: actives raise or lower the signal. A digest of the protocol:
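H295R cells prestimulated 48 h with 10 uM forskolin, then exposed 48 h to chemicals in 0.1% DMSO final; estrone in medium extracted with MTBE, dansyl-derivatized, quantified by HPLC-MS/MS; bidirectional fitting versus DMSO, viability by MTT.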

Test [18] can be described thus: CEETOX_H295R_PROG: CeeTox H295R High-throughput Steroidogenesis Assay for Progesterone (PROG) (AID 2283442; active means hit-call score of the fitted dose curve at least 0.9, where 1 is the maximum; inactive means score below 0.9;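 on AC50: human H295R adrenal cells primed with 10 µM forskolin before dosing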). The conditions noted are these: actives raise or lower the signal. In a few lines:
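Measured analyte is progesterone secreted by H295R cells at 48 h of chemical treatment, following 10 uM forskolin priming. Quantitation used HPLC-MS/MS against a 7-point standard curve; cytotoxicity was checked by MTT absorbance.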

Test [19] is described as follows: CEETOX_H295R_ANDR: CeeTox H295R High-throughput Steroidogenesis Assay for Androstenedione (ANDR) (AID 2283436; active means hit-call score of the fitted dose curve at least 0.9, where 1 is the maximum; inactive means score below 0.9). The settings on record: actives raise or lower the signal. In a few lines: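 Read-out is androstenedione secreted into medium, measured by tandem mass spectrometry after liquid-liquid extraction. Cells were H295R, dosed for 48 h per modified OECD 456; activity fitted in both directions relative to DMSO.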

Test [20] in a line: CEETOX_H295R_TESTO: CeeTox H295R High-throughput Steroidogenesis Assay for Testosterone (TESTO) (AID 2283457; active means hit-call score of the fitted dose curve at least 0.9, where 1 is the maximum; inactive means score below 0.9). The settings on record: actives raise or lower the signal. In a few lines:
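Steroidogenesis in H295R cells following OECD 456 with minor changes; 48 h exposure. Medium testosterone by HPLC-MS/MS, DMSO as baseline, with MTT viability run in parallel.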

Sequence of Bile acid receptor (Homo sapiens) (Q96RI1 whole entry, looked up, the tested form may be a part): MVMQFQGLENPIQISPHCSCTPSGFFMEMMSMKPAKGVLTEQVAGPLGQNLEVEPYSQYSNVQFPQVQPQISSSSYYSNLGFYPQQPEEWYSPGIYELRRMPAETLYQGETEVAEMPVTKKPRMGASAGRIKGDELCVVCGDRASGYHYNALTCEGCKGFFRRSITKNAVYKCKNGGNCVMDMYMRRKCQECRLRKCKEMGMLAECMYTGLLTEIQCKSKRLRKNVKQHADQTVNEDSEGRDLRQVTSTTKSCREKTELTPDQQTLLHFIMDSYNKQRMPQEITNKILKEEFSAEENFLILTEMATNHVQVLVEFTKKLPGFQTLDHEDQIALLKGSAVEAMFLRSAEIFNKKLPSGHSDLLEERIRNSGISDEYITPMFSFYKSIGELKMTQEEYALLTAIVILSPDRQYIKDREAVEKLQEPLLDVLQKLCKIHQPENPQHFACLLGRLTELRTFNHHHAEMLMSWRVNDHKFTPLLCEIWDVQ
Sequence of Retinoic acid receptor RXR-alpha (Homo sapiens) (P19793 whole entry, looked up, the tested form may be a part): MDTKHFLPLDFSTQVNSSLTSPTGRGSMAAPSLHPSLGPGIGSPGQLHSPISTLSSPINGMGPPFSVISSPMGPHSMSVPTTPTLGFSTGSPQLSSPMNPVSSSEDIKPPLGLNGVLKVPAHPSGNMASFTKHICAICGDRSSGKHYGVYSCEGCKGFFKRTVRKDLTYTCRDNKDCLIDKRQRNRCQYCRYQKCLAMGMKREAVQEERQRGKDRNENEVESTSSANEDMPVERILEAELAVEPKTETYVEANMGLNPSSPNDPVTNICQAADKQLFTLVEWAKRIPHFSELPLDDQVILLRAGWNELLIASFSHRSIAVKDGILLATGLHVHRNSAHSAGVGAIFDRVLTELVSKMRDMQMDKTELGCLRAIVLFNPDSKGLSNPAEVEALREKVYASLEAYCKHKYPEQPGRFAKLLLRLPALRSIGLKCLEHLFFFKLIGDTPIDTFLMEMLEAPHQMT
Sequence of Estrogen receptor (Homo sapiens) (P03372 whole entry, looked up): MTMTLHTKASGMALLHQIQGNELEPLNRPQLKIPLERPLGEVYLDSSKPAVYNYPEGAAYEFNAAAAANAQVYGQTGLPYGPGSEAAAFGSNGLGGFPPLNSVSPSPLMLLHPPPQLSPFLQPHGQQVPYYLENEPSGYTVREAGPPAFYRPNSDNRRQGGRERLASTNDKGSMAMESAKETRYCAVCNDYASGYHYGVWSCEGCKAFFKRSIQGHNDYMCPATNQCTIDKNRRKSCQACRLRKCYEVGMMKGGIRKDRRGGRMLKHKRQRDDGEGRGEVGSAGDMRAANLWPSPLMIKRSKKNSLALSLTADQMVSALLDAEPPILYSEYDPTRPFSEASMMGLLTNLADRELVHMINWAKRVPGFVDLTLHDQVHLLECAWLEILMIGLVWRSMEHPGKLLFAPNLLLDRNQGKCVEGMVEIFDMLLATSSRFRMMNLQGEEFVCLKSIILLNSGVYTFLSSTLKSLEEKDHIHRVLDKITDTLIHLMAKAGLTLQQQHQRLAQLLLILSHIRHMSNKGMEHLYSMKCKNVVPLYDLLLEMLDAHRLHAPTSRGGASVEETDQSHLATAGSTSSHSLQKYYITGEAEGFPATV
Sequence of Peroxisome proliferator-activated receptor gamma (Homo sapiens) (P37231 whole entry, looked up, the tested form may be a part): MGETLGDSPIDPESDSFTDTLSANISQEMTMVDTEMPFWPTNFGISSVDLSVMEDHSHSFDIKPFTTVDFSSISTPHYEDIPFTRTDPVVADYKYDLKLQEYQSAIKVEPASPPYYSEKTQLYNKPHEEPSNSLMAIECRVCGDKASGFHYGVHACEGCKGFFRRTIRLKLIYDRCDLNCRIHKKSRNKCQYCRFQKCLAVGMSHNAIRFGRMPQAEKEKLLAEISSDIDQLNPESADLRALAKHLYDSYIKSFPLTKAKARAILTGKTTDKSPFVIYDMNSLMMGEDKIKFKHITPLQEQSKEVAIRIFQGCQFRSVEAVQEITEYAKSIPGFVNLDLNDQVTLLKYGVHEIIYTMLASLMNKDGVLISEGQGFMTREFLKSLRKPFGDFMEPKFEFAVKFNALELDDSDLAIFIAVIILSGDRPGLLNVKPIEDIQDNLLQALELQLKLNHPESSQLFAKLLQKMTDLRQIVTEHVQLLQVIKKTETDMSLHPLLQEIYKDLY

Regarding `CCCCCCC(C)OC(=O)CCCCC(=O)OC(C)CCCCCC` (stereo not given), the outcome in test [1], in [2], in test [3], in [4], in test [5] and in test [6] was inactive. Further, the call in test [7], in [8] and in test [9] was inactive.
Turning to `CC(C)OC(=O)c1ccccc1C(=O)OC(C)C`, the compound was classed as inactive in test [2], in test [3], in test [4], in [5], in test [7] and in test [8]. For the same compound, in test [9], the result was inactive.
On to `COC(=O)C1CCC(C(=O)OC)CC1` (stereo not given), for which the compound was called inactive in test [1], in test [2], in test [3], in test [4], in test [5] and in test [6]. In [9], the result was inactive.
For `CCCCC(CC)COP(=O)(O)OCC(CC)CCCC` (stereo not given), the call in [2], in test [3], in [4] and in test [6] was inactive. For the same compound, the AC50 (in general, the concentration at which the activity in the assay is half-maximal) in [5] is 71.8 µM (active); in [8] it was 64.4 µM (active); in [9], 67.8 µM (active).
On to `CC(Cc1ccc(O)c(O)c1)C(C)Cc1ccc(O)c(O)c1` (stereo not given), for which the AC50 in test [1] is 11.9 µM (active); in [2] it was 11.9 µM (active); in [3] it was 1.47 µM (active); in test [10], 79.6 µM (active); in [12] it was 4.19 µM (active); in [13], 12.7 µM (active). In addition, the AC50 in [14] was 78.3 µM (active); in test [15], 11.7 µM (active); in test [18], 13.9 µM (active). The result in test [7], in test [9], in test [11], in test [16] and in test [17] was inactive.
Take `CC(CCl)OP(=O)(OC(C)CCl)OC(C)CCl` (stereo not given): the outcome in test [1], in test [2], in [3], in [4], in test [5] and in test [6] was inactive. For the same compound, the call in test [9] was inactive.
With `C(=C(c1ccccc1)c1ccccc1)c1ccccc1`, the AC50 in test [1] was 1.59 µM (active); in [2], 1.61 µM (active); in test [3], 1.52 µM (active); in test [4], 73.5 µM (active); in test [5], 76.8 µM (active); in test [6], 90.2 µM (active). For the same compound, the AC50 in test [7] is 81.3 µM (active). The call in test [8] and in test [9] was inactive.
Turning to `OC[C@@H](O)[C@@H](O)[C@H](O)[C@@H](O)CO`, the call in test [2], in test [6], in test [7], in test [8] and in test [9] was inactive.
`[Co]`: the outcome in test [1], in [2], in test [3], in [4], in test [5] and in test [7] was inactive. Moreover, the compound was classed as inactive in test [8] and in [9].
`CC/C=C\CCOC(C)=O`: the compound was classed as inactive in test [1], in test [2], in [3], in [6], in test [8] and in test [9].
As to `CCCCCCS`, the result in test [10], in test [11], in test [12], in test [19], in test [13] and in [14] was inactive. For the same compound, the compound was classed as inactive in test [15], in test [16], in [17], in test [18] and in [20].
Regarding `CNC(=S)NC`, the outcome in test [2], in test [3], in test [4], in test [5], in test [6] and in test [8] was inactive. Moreover, in test [9], the compound was classed as inactive.
On to `CCN(Cc1cccc(S(=O)(=O)O)c1)c1ccc(C(=C2C=CC(=[N+](CC)Cc3cccc(S(=O)(=O)O)c3)C=C2)c2ccc(O)cc2S(=O)(=O)[O-])cc1`, for which the outcome in test [1], in [2], in test [3], in [6], in test [7] and in [8] was inactive. Also, the call in test [9] was inactive.
With `Cc1cc(C)cc(O)c1`, the compound was called inactive in test [1], in test [2], in [3], in test [7], in test [8] and in test [9].

The values are drawn from PubChem BioAssay (EPA / NIEHS).
